# Measurements published in PubChem BioAssay.
# The source made the active and inactive calls.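 Rule for the calls: active = growth inhibition above 50% at the single 2 µM test dose, taken to imply half-maximal potency below 2 µM; inactive = the rest.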
# Assay: antimalarial activity against Dd2 strain (AID 2302);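 note: 0% = DMSO untreated growth and 100% = chloroquine plus artemisinin killed control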
# Settings: P. falciparum Dd2 in RBCs, LDH growth readout, 72 h; at 2 µM; hits give high values
row,Compound,growth inhibition
1,COc1ccc(OCCn2cc(C(=O)c3ccco3)c3ccccc32)cc1,61% (active)
2,COc1ccc(CN2CCC(NCc3cccc(C(F)(F)F)c3)CC2)cc1,8% (inactive)
3,C=CCN1C(=O)CN(S(=O)(=O)c2ccc(-n3nc(C)cc3C)cc2)C1=S,-2% (inactive)
4,CN(C)CCCOc1cc(NC(=O)Nc2ccc(-c3ccncc3)c3ccccc23)ccc1I,97% (active)
5,CCOC(=O)c1ccc(N2CCN(c3cc(C)ccc3C)CC2)c(NC(=O)Nc2ccc(Cl)c(Cl)c2)c1,42% (inactive)
6,O=S(=O)(c1ccccc1Cl)N1CCCCC(c2ccc(C(F)(F)F)cc2)=N1,72% (active)
7,COc1ccc(CC2(c3ccc(F)cc3)N=C(N)N(CCCc3cccnc3)C2=O)cc1 (configuration not stated),97% (active)
8,O=C(NC1CCCCC1)N(CCCn1ccnc1)Cc1csc(-c2ccc(CNCc3ccccc3)cc2)n1,48% (inactive)
9,CCC(CC)NCc1c(O)ccc2c(CNC(CC)CC)c(O)ccc12,94% (active)
10,O=S(=O)(Nc1cccc(CCN2CCCCC2CCN2CCCC2)c1)c1cccc2ccccc12 (configuration not stated),6% (inactive)
11,CC(C)[C@H](NC(=O)c1c(CN2CCC(N3CCCCC3)CC2)c(-c2ccccc2)nc2cc(O)ccc12)c1ccccc1,73% (active)
12,COc1cc(NC(=O)c2sc(-c3ccc(Cl)cc3)cc2Cl)ccc1OCCN1CCCC1,21% (inactive)
13,COc1cc2nc(N3CCC(CNC(=O)c4cccc5cccnc45)CC3)nc(N)c2cc1OC,33% (inactive)
14,CNc1ccc(CNCc2ccc(-c3ccc(-c4nc5ccc(C(F)(F)F)cc5[nH]4)s3)cc2)cc1,97% (active)
15,COc1ccc(CN(C)CCCc2ccc(NC(=O)c3cccc4c(=O)c5cccc(F)c5[nH]c34)cc2)cc1OC,94% (active)
16,CCCC(C)Nc1nc(C)cc(N[C@@H](Cc2ccccc2)C(=O)NCc2cccc(F)c2)n1 (some centres not stated),75% (active)
17,COC(=O)c1cccc(CNCc2cccc(-c3ccc(-c4nc5c(C)cccc5[nH]4)s3)c2)c1,65% (active)
18,COc1cc(NCCCCCNc2cc(Cl)nc3ccccc23)nc2ccccc12,54% (active)
19,CCN1CCN(c2ccc(NC(=O)c3cc4c(C)nn(-c5ccccc5)c4s3)cc2C)CC1,81% (active)

row,Compound,growth inhibition
1,CC(C#N)Cc1ccc(-c2cnc(N)c3cc(-c4ccnc(N)n4)ccc23)cc1 (configuration not stated),62% (active)
2,COc1ccc(C(=O)[C@H]2C[C@@H]2CN(C)CCC(O)c2ccc(Cl)c(Cl)c2)cc1 (some centres not stated),86% (active)
3,Cc1ccc(OCC2CCN(c3ncc(C(=O)NC4CC4)cc3Cl)CC2)cc1,72% (active)
4,O=C(Nc1cccc(-c2cccc(-c3nc4ccccc4[nH]3)c2)c1)Nc1ccc2c(c1)OCO2,57% (active)
5,CCN1CCN(Cc2c(O)ccc3c(=O)c(Oc4cc(C)cc(C)c4)c(C(F)(F)F)oc23)CC1,90% (active)
6,c1ccc(C2=NN=C(c3ccccn3)[C@H]3[C@H]4C[C@@H]([C@@H]23)[C@@H]2[C@H]4[C@H]3C[C@@H]2c2ccccc23)nc1,77% (active)
7,CN(c1ccc(C(=O)N[C@@H](CCC(=O)O)C(=O)O)cc1)S(=O)(=O)c1ccc2nc(N)[nH]c(=O)c2c1,3% (inactive)
8,C=CCc1cc(Cc2cnc(N)nc2N)c2ccc(C)nc2c1OC,-1% (inactive)
9,COc1c(Br)cc(Br)cc1-c1ccc(CN2C3CCCC2CCC3)[nH]1,83% (active)
10,Cc1cc(N[C@@H](Cc2ccccc2)C(=O)NCc2cccc(F)c2)nc(NCCOc2ccccc2)n1,7% (inactive)
11,Cn1c(N)c(N=O)c(=O)[nH]c1=O,82% (active)
12,O=C(Nc1cc(F)cc(-c2cccnc2)c1)c1ccc2c(=O)n(Cc3ccccc3)cnc2c1,11% (inactive)
13,Cn1ccc(C(=O)Nc2ccc3c(c2)CN(Cc2ccc(N4CCCC4)o2)CCC3)n1,72% (active)
14,COc1cc(OC)cc(-c2nn(-c3ccc([N+](=O)[O-])cc3C#N)c(=S)n2Cc2ccco2)c1,100% (active)
15,CCCCCN1CCCN(Cc2cccc(NC(=O)c3ccc(-c4ccccc4)cc3)c2)CC1,15% (inactive)
16,C[C@@H]1CCC[C@H](C)N1C[C@@H](O)CNS(=O)(=O)c1cccc(C(F)(F)F)c1,2% (inactive)
17,O=C1c2ccc([N+](=O)[O-])cc2C(=O)N1c1ccc2[nH]ncc2c1,-1% (inactive)
18,NC(=NC1CC1)c1ccc2nc(CCCCCc3nc4ccc(C(N)=NC5CC5)cc4[nH]3)[nH]c2c1,72% (active)
